From PubChem
ANO1 block: TMEM16A chloride channel inhibitors, primary screen, cell-based, HTS; Anoctamin-1 (Mus musculus), Q8BHY3; HEK293 TMEM16A/YFP iodide influx fluorescence, ionomycin; normalized B-score (activity score, 25-100; higher = stronger inhibition) at 10 µM; 1.2% of 310,000 active;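 active = ratio plate-corrected score three or more library SD toward inhibition, starting fluorescence score within five deviations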;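 note: score derived from kinetic fluorescence span divided by baseline fluorescence per well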
CHT block: inhibitors of human choline transporter CHT. AID 488975, 2010. 0.86% of 310,000 active. B-score at 10 µM. CHT-expressing cells, membrane potential dye, choline response; stronger effect = lower value;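 active = B-score over 3 SD under the library average, and starting fluorescence ratio not unusually high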;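 note: choline stimulus applied at its EC90 after an EC20 pre-addition; B-score computed on integrated fluorescence ratio after choline addition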
PKA-R1A act: activators of PKA-R1A holoenzyme, primary screen, biochemical, fluorescence polarization, Cy5-IP20, bovine R1A, mouse PKAc. cAMP-dependent protein kinase type I-alpha regulatory subunit (Bos taurus) + …. PKA-R1A dissociation; scaled: DMSO 0%, 113 µM cGMP 100%. activation, % at 11.4 µM. 0.083% of 340,000 active;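 active = percent activation above the mean of all tested compounds plus 3 SD, cut at about 19% in these data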;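 note: higher means more PKAc released from R1A so a rise in polarization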
ANO1 activ: TMEM16A chloride channel activators or potentiators, primary screen, cell-based, HTS. HEK293 TMEM16A/YFP-H148Q/I152L, iodide quench fluorescence; stronger effect = lower value. B-score at 10 µM. 0.3% of 340,000 active. AID 623877, 2012;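 active = fluorescence-ratio B-score plate-corrected deviation score at least 3 library SD below zero, with starting fluorescence score within 5 deviations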;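 note: channel opened by trigger with iodide after compound preincubation; score built on the fluorescence ratio of max minus min over baseline; more negative score means more quench and so TMEM16A activation or potentiation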
CHT allo act: CHT positive allosteric modulators, primary screen, cell-based, membrane potential dye, choline EC20; 0.49% of 310,000 active; AID 488977, 2010; B-score at 10 µM; High affinity choline transporter 1 (Homo sapiens), Q9GZV3; CHT-expressing cells; stronger effect = higher value; LV-AA mutant CHT in HEK293 cells;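 active = initial fluorescence not abnormally high and integrated response B-score, plate-corrected, over 3 SD above library mean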
PKA-R2B activ: activators of PKA-R2B holoenzyme, primary screen, biochemical, fluorescence polarization, Cy5-IP20, human; cAMP-dependent protein kinase catalytic subunit beta (Homo sapiens) + cAMP-dependent …; PKA-R2B holoenzyme dissociation; R2B truncated from residue 108, S112A mutant; 0% DMSO only, 100% 113 µM cGMP; activation, % at 11.4 µM; 0.079% of 340,000 active; AID 504700, 2011;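 active = activation above a cutoff set at the mean over all compounds plus 3 SD, cut at about 18% in these data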;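 note: higher means more holoenzyme dissociation and a rise in polarization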
Target sequence (P31323 whole entry, looked up, other chains not shown, the tested form may be a part): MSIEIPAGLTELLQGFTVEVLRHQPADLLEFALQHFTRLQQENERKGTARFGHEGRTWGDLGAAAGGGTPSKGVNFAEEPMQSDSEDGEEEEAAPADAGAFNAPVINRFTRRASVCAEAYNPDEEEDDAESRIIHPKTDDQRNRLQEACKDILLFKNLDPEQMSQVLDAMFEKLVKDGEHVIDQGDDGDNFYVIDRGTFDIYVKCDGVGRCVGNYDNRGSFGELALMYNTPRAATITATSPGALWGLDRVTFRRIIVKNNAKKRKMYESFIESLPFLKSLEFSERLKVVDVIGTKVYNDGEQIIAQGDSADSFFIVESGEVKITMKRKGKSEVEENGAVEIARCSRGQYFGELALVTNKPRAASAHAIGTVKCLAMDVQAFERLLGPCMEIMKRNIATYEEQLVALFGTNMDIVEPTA
Of the large screens only hits and unclear results are named; the others gave an inactive call. A selection: hits, their analogues and other compounds. The true share with any hit is near 2.5%.

Cc1ccnc2c1ccc1cccnc12	none (no result: ANO1 block, CHT block, CHT allo act)
Cc1cc(C)c2nc(-c3ccccn3)cc(C(=O)Nc3ccc(S(=O)(=O)Nc4cc(C)on4)cc3)c2c1	ANO1 block 25
CCc1ccccc1N=C1S/C(=C/c2ccccc2OCC(=O)N2CCOCC2)C(=O)N1C	none
CCOc1ccccc1OCCCOc1ccc([N+](=O)[O-])cc1Cl	none
C=C(C)C(=O)OCC(O)COc1ccc(C(C)(C)c2ccc(OCC(O)COC(=O)C(=C)C)cc2)cc1 (centres undefined)	ANO1 block 100
CCOc1ccc(N2C(=O)CC(NCCNc3ccc([N+](=O)[O-])cn3)C2=O)cc1 (centres undefined)	ANO1 block 25
CN(C(=O)c1ccc(NC(=O)Cc2cccc(NC(=O)C3CCCN(C(=O)CCc4ccccc4)C3)c2)cc1)C1CC1 (centres undefined)	none (no result: ANO1 block, CHT block, ANO1 activ, CHT allo act)
COCc1c(C(=O)NC2CCCCC2)sc2cccc(F)c12	none (no result: ANO1 block, CHT block, CHT allo act)
CC(C)=CC1C(C(=O)Nc2ccc(S(=O)(=O)N3CCOCC3)cc2)C1(C)C (centres undefined)	ANO1 activ -4.9
N#C/C(=C(/O)COC(=O)c1ccc(C#N)cc1)c1nc2ccccc2s1	ANO1 block 25
O=c1cc(CSc2ccc(Cl)cc2)nc(-c2ccncc2)[nH]1	none
CCOC(=O)c1cnn(-c2ccccc2)c1NC(=O)c1ccc(C)cc1	ANO1 block 25
CCOC(=O)C1(Cc2cccc(Cl)c2)CCCN(C(=O)CCN2CCCC2=O)C1 (centres undefined)	none
Cc1ccc(C2c3c(C)nn(-c4ccc([N+](=O)[O-])cc4)c3N=C3C(=O)Nc4ccccc4N32)cc1 (centres undefined)	CHT block -6.25 (no result: PKA-R1A act, ANO1 activ, PKA-R2B activ)
CCOc1ccc(CN(C)C(=O)CCc2ccc(S(=O)(=O)N3CCCCCC3)cc2)cc1	none (no result: ANO1 block, CHT block, CHT allo act)
C[C@H](CCC(=O)O)[C@H]1CC[C@H]2[C@@H]3CC[C@@H]4C[C@H](O)CC[C@]4(C)[C@H]3C[C@H](O)[C@]12C	CHT block -6.5
CN(C)c1ccc(O)c2c1CC1CC3[C@@H](N(C)C)C(=O)C(C(N)=O)C(=O)[C@]3(O)C(=O)C1C2=O (some centres undefined)	ANO1 activ -9.4 (no result: ANO1 block, CHT block, CHT allo act)
O=C1N[C@@H](Cc2ccccc2)C(=O)N2[C@@H]1C[C@@]1(Br)c3ccccc3N(S(=O)(=O)c3ccccc3)[C@@H]21	none
CCCCNc1c2c(nc3c(-c4ccccc4)c(C)nn13)CCC2	none
c1coc(CN(Cc2ccco2)c2ncnc3c2oc2ccccc23)c1	ANO1 block 100
C/C=C/C(=O)N1c2ccc(C)cc2C(C)=CC1(C)C	none
COc1ccc2c(c1)C(SCC(=O)NCCc1ccccc1)CC(C)(C)O2 (centres undefined)	CHT block -6.43
O=C(CN1C(=O)NC(c2ccc(F)cc2)C1=O)Nc1ccc2c(c1)OCCO2 (centres undefined)	none (no result: ANO1 block, CHT block, CHT allo act)
COc1ccccc1CNc1ccc([N+](=O)[O-])cc1C	ANO1 block 25 (no result: PKA-R1A act, PKA-R2B activ)
COCCNC(=O)COc1ccc(Br)cc1Cl	ANO1 block 100
CCc1ccc(NC(=O)CO/N=C(\C)c2cc3ccccc3o2)cc1	ANO1 block 100
COc1ccc(Nc2ncnc3ccccc23)cc1	none
COCCCNC(=O)Cn1ncc2ccsc2c1=O	none
O=[N+]([O-])c1ccc(NC(=S)N2CCc3ccccc32)cc1	ANO1 block 100
CCn1c(SCC(=O)N=Nc2c(O)[nH]c3ccccc23)nnc1-c1ccc(C(C)(C)C)cc1	none (no result: PKA-R1A act, ANO1 activ, PKA-R2B activ)
CCOC(=O)CNC(=S)N(Cc1ccco1)Cc1ccccc1Cl	none
CC(C)(C)OC(=O)NCCCCCc1cn([C@@H](CO)C(=O)NCCCCCCCCCCC(=O)N2CCN(C(=O)OC(C)(C)C)CC2)nn1	ANO1 block 100
O=C1N/C(=C\c2ccc(O)cc2)C(=O)c2ccccc21	ANO1 block 25
CCOC(=O)c1cnc2ccc(Cl)cc2c1N1CCN(C)CC1	none
CCN(CC)CCSc1nc2ccccc2c(=S)n1-c1ccccc1	CHT allo act 6.61 (no result: PKA-R1A act, ANO1 activ, PKA-R2B activ)
COc1ccccc1C(CCN(Cc1ccccc1)C(C)=O)c1ccco1 (centres undefined)	ANO1 activ -9.15
CC(C)OC(=O)CSc1nnc(-c2cnccn2)n1C	ANO1 activ -5.8
CCOc1ccc(N2CC(C(=O)NCCc3ccc(F)cc3)CC2=O)cc1 (centres undefined)	none
COc1cc(/C=N/N=C(N)N)ccc1OCc1ccc(Cl)cc1	ANO1 block 100
Cc1ccc(/C([O-])=C(/C(=S)Nc2ccc(SC(F)F)cc2)[n+]2ccccc2)cc1[N+](=O)[O-]	none
Cc1ccc(C(C)C)c(OCC#CCN2CCOCC2)c1	none
COc1ccc(S(=O)(=O)N2CCN=C2SCc2cccc(F)c2)cc1	none
CN1CCN(C2=C(Cl)C(=O)C(c3cnc(N4CCCCC4)s3)=C(Cl)C2=O)CC1	ANO1 block 100
O=S(=O)(Nc1ncnc2sc3c(c12)CCC3)c1ccc(Cl)s1	ANO1 block 25
CC(C)Cn1c(-c2ccco2)n[nH]c1=S	ANO1 block 25
O=C(COC(=O)Cc1ccsc1)NCc1ccccc1	none
COc1ccc(C)cc1Nc1n[n+](-c2ccccc2)c(-c2c(OC)ccc3ccccc23)s1	ANO1 block 100
OCCCNc1nc(-c2ccc(Cl)cc2)nc2ccccc12	ANO1 activ -6.3
COc1cccc(CSc2nc(N)cc(N)n2)c1	none
Fc1ccc(C(CCCn2nnc(-c3cccnc3)n2)c2ccc(F)cc2)cc1	ANO1 block 100
COc1ccc(Nc2ccc(C(=O)O)cc2[N+](=O)[O-])cc1	none
